Assay results: the supplement of paper PMC12067926

What was measured:
Assay in all cases: relative growth (AUC of 72 h growth curve relative to DMSO control, dAUC) (ratio); higher = more growth (less inhibition), active = hit call of the paper
Conditions in all cases: 20 µM;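 active = growth AUC significantly below the DMSO wells by Dunnett test; inactive = the rest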
[1] = tested on: Aeromonas 1 (Aeromonas sp. AE235)
Method in brief: (§1)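 Whole sediment communities and bacterial isolates from Icelandic stream sediments and Silwood Park soil were brought to carrying capacity in Luria–Bertani medium. They were then diluted 1:100 into 96-well plates with each chemical at 20 µM in 1% DMSO, and A600 was recorded every hour for 72 h. The area under each growth curve, integrated by spline, was averaged across three biological replicates. This figure, divided by the mean of the DMSO controls, gives relative growth (dAUC).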

[2] = tested on: Aeromonas 2 (Aeromonas sobria)
Method in brief: as §1

[3] = tested on: Aeromonas 3 (Aeromonas popoffii)
Method in brief: as §1

[4] = tested on: Argrobacterium 1 (Agrobacterium sp.)
Method in brief: as §1

[5] = tested on: Arthrobacter 1 (Arthrobacter humicola)
Method in brief: as §1

[6] = tested on: Arthrobacter 2 (Arthrobacter humicola)
Method in brief: as §1

[7] = tested on: Arthrobacter 3 (Arthrobacter sp.)
Method in brief: as §1

Community 4 = tested on: Community 4
Method in brief: as §1

Community 6 = tested on: Community 6
Method in brief: as §1

Measured: relative growth

CON(C)C(=O)Nc1ccc(Cl)c(Cl)c1
inactive: [1] 0.924 | [2] 0.996 | [3] 0.996 | [4] 0.869 | [5] 0.952 | [7] 0.929 | Community 4 0.943 | Community 6 0.995
active: [6] 0.595

CCCN(CCOc1c(Cl)cc(Cl)cc1Cl)C(=O)n1ccnc1
active: [6] 0.209 | [7] 0.352
inactive: [1] 1.02 | [2] 0.971 | [3] 1 | [4] 1.01 | [5] 0.702 | Community 4 0.934 | Community 6 0.982

CCC(C)(C)C(=O)OC1=C(c2ccc(Cl)cc2Cl)C(=O)OC12CCCCC2
inactive: [1] 0.99 | [2] 0.957 | [3] 1 | [4] 1.01 | [5] 0.721 | [6] 0.892 | [7] 0.892 | Community 4 1.03 | Community 6 1.08

COP(=O)(NC(C)=O)SC (centres undefined)
inactive: [1] 1.02 | [2] 0.995 | [3] 0.998 | [4] 1.03 | [5] 0.984 | [6] 0.906 | [7] 1.05 | Community 4 1.01 | Community 6 0.892

Cc1c(COC(=O)[C@@H]2[C@H](/C=C(\Cl)C(F)(F)F)C2(C)C)cccc1-c1ccccc1 (racemic)
inactive: [1] 0.988 | [2] 0.992 | [3] 1.05 | [4] 1.06 | [5] 1.17 | [6] 0.833 | [7] 0.786 | Community 4 0.998 | Community 6 1.05

CNC(=O)ON=C(C)SC
inactive: [1] 0.953 | [2] 0.974 | [3] 1.01 | [4] 0.974 | [5] 0.962 | [6] 1.01 | [7] 0.971 | Community 4 1.09 | Community 6 1.05

O=C1C2(Cl)C3(Cl)C4(Cl)C(Cl)(Cl)C5(Cl)C3(Cl)C1(Cl)C5(Cl)C24Cl (centres undefined)
active: [2] 0.817 | [5] 0.00606 | [6] 0.00565 | [7] 0.0264
inactive: [1] 0.934 | [3] 0.99 | [4] 1.03 | Community 4 0.858 | Community 6 0.811

CCC(=O)Nc1ccc(Cl)c(Cl)c1
inactive: [1] 0.948 | [2] 0.953 | [3] 0.955 | [4] 0.923 | [5] 1.12 | [6] 1 | [7] 1.02 | Community 4 1.07 | Community 6 1.01

CC(C)CC(C)c1sccc1NC(=O)c1cn(C)nc1C(F)(F)F (centres undefined)
inactive: [1] 0.935 | [2] 0.946 | [3] 0.994 | [4] 0.855 | [5] 0.87 | [6] 0.885 | [7] 0.936 | Community 4 0.78 | Community 6 0.806

O=C(O)COc1ccc(Cl)cc1Cl
inactive: [1] 0.976 | [2] 0.999 | [3] 0.998 | [4] 0.944 | [5] 0.921 | [6] 0.958 | [7] 0.969 | Community 4 1.04 | Community 6 1.02

COc1ccc(-c2ccccc2)cc1NNC(=O)OC(C)C
inactive: [1] 0.954 | [2] 0.947 | [3] 1.02 | [4] 0.937 | [5] 0.913 | [6] 0.87 | [7] 0.932 | Community 4 0.882 | Community 6 0.886

CNC(=O)c1cc(C#N)cc(C)c1NC(=O)c1cc(Br)nn1-c1ncccc1Cl
inactive: [1] 0.986 | [2] 0.95 | [3] 1.01 | [4] 1.03 | [5] 1 | [6] 0.967 | [7] 0.99 | Community 4 0.903 | Community 6 0.946

CCOC(=O)CC(SP(=S)(OC)OC)C(=O)OCC (centres undefined)
inactive: [1] 1.06 | [2] 0.992 | [3] 1.02 | [4] 1.01 | [5] 1.22 | [6] 1.05 | [7] 0.98 | Community 4 1.15 | Community 6 1.09

Oc1ccccc1-c1ccccc1
inactive: [1] 1.01 | [2] 0.967 | [3] 1.01 | [4] 0.914 | [5] 0.929 | [6] 0.866 | [7] 0.964 | Community 4 0.851 | Community 6 0.973

CC(C)(C)[C@@H](O)[C@H](Oc1ccc(Cl)cc1)n1cncn1
inactive: [1] 1.02 | [2] 1.04 | [3] 1.03 | [4] 1.03 | [5] 1.15 | [6] 1.1 | [7] 1.02 | Community 4 1.14 | Community 6 1.12

COCC(=O)N(c1c(C)cccc1C)[C@H](C)C(=O)OC
inactive: [1] 0.971 | [2] 1.01 | [3] 1.02 | [4] 1 | [5] 0.981 | [6] 1.03 | [7] 1.04 | Community 4 1.21 | Community 6 1.08

CC1(C)C(C(=O)OC(C#N)c2cccc(Oc3ccccc3)c2)C1(C)C (centres undefined)
inactive: [1] 0.986 | [2] 0.989 | [3] 1.08 | [4] 1.09 | [5] 1.1 | [6] 0.685 | [7] 0.704 | Community 4 1 | Community 6 1.03

CC(COc1ccc(Oc2ccccc2)cc1)Oc1ccccn1 (centres undefined)
inactive: [1] 1.04 | [2] 0.997 | [3] 1.08 | [4] 1.09 | [5] 1.11 | [6] 0.937 | [7] 0.925 | Community 4 1.08 | Community 6 1.07

CC(C)N(C)S(=O)(=O)NC(=O)c1cc(-n2c(=O)cc(C(F)(F)F)n(C)c2=O)c(F)cc1Cl
inactive: [1] 0.995 | [2] 1.02 | [3] 1.01 | [4] 1.03 | [5] 1.1 | [6] 1.01 | [7] 1.07 | Community 4 1.13 | Community 6 1.03

CCCCC(C#N)(Cn1cncn1)c1ccc(Cl)cc1 (centres undefined)
inactive: [1] 0.946 | [2] 0.901 | [3] 0.979 | [4] 1.07 | [5] 0.975 | [6] 0.849 | [7] 0.841 | Community 4 0.921 | Community 6 0.931

CC1(C)[C@H](/C=C(\Cl)C(F)(F)F)[C@@H]1C(=O)OC(C#N)c1cccc(Oc2ccccc2)c1 (some centres undefined)
inactive: [1] 0.951 | [2] 0.993 | [3] 1.04 | [4] 1.07 | [5] 1.28 | [6] 0.838 | [7] 0.955 | Community 4 0.998 | Community 6 1.03

CCNc1nc(Cl)nc(NC(C)C)n1
inactive: [1] 0.965 | [2] 0.972 | [3] 0.992 | [4] 1.01 | [5] 0.902 | [6] 1.03 | [7] 0.968 | Community 4 1.05 | Community 6 1.01

CC[C@H]1CCC[C@H](O[C@H]2CC[C@H](N(C)C)[C@@H](C)O2)[C@@H](C)C(=O)C2=C[C@@H]3[C@@H](C=C(C)[C@@H]4C[C@@H](O[C@@H]5O[C@@H](C)[C@H](OC)[C@@H](OC)[C@H]5OC)C[C@@H]34)[C@@H]2CC(=O)O1.CC[C@H]1CCC[C@H](O[C@H]2CC[C@H](N(C)C)[C@@H](C)O2)[C@@H](C)C(=O)C2=C[C@H]3[C@@H]4C[C@H](O[C@@H]5O[C@@H](C)[C@H](OC)[C@@H](OC)[C@H]5OC)C[C@H]4C=C[C@H]3C2CC(=O)O1
inactive: [1] 0.972 | [2] 0.977 | [3] 0.979 | [4] 1.08 | [5] 0.832 | [6] 0.89 | [7] 0.999 | Community 4 0.855 | Community 6 0.699

CCCC(Cn1cncn1)c1ccc(Cl)cc1Cl (centres undefined)
inactive: [1] 0.932 | [2] 0.996 | [3] 1.01 | [4] 1.15 | [5] 1 | [6] 1.02 | [7] 0.987 | Community 4 1.11 | Community 6 1.06

CCSC(C)CC1CC(=O)C(/C(CC)=N/OC/C=C/Cl)=C(O)C1 (mixture of isomers)
inactive: [1] 0.981 | [2] 0.969 | [3] 0.986 | [4] 1.01 | [5] 0.93 | [6] 0.987 | [7] 0.986 | Community 4 1.09 | Community 6 1.01

C/C(=N\C#N)N(C)Cc1ccc(Cl)nc1
inactive: [1] 0.986 | [2] 1.01 | [3] 1.04 | [4] 0.965 | [5] 1.03 | [6] 0.972 | [7] 0.973 | Community 4 1 | Community 6 1.05

Cc1cc(C(C#N)c2ccc(Cl)cc2)c(Cl)cc1NC(=O)c1cc(I)cc(I)c1O (centres undefined)
active: [2] 0.788 | [5] 0.0129 | [6] 0.011 | [7] 0.0114 | Community 4 0.631 | Community 6 0.454
inactive: [1] 0.979 | [3] 0.96 | [4] 0.833

O=C1C2CC=CCC2C(=O)N1SC(Cl)(Cl)Cl (centres undefined)
active: [4] 0.74 | Community 6 0.614
inactive: [1] 0.905 | [2] 1.01 | [3] 0.983 | [5] 0.95 | [6] 0.769 | [7] 0.919 | Community 4 0.671

OC(Cc1ccccc1Cl)(Cn1nc[nH]c1=S)C1(Cl)CC1 (centres undefined)
inactive: [1] 0.97 | [2] 0.986 | [3] 1.03 | [4] 1.01 | [5] 0.952 | [6] 1.04 | [7] 1.07 | Community 4 1.01 | Community 6 0.982

Fc1ccc([C@]2(Cn3cncn3)O[C@H]2c2ccccc2Cl)cc1 (racemic)
inactive: [1] 0.946 | [2] 0.979 | [3] 0.974 | [4] 0.985 | [5] 0.883 | [6] 0.947 | [7] 0.856 | Community 4 0.965 | Community 6 1.05

COC(=O)Nc1nc2ccccc2[nH]1
inactive: [1] 1.01 | [2] 0.956 | [3] 0.973 | [4] 0.992 | [5] 1.04 | [6] 1.05 | [7] 1.12 | Community 4 1.02 | Community 6 0.998
